Hits are enriched below; roughly 4.7% of the tested compounds scored in any of these assays.
D1 PAM: enhances dopamine response at the human D1 receptor | potentiation, % at 10 µM | 360,000 compounds, 0.036% hits | AID 504651 | HEK293 TREx D1 cells, calcium flux, dopamine EC20 potentiation; in the data active means potentiation above about 30%; further: 0% is about no effect
TRHR agonist: TRH receptor (human) agonism; 360,000 compounds, 0.18% hits; P34981; activation, % at 2 µM; TRHR cells, calcium flux fluo-8, FDSS agonist mode; further: 0% is about no effect
Target sequence (P34981 whole entry, looked up): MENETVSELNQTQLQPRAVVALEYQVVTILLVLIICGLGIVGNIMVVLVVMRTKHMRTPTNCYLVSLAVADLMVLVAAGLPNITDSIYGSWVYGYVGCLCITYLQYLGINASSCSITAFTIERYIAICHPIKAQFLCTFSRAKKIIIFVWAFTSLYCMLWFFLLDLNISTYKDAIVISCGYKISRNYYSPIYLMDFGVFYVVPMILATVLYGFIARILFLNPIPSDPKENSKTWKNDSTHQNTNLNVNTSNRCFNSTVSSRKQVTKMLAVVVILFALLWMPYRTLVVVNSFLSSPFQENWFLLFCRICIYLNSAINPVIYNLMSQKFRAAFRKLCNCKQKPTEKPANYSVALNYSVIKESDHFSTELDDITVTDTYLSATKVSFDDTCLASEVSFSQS
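Fluo-8-loaded TRHR cells; 10 s baseline, compound added, kinetic Ca2+ fluorescence read 1/s, agonist mode.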
TRHR PAM: allosterically enhances the human TRH receptor; P34981; TRHR cells, fluo-8 calcium fluorescence, EC20 TRH enhancement; enhancement, % at 2 µM; 360,000 compounds, 0.66% hits; AID 493056; in the data active means enhancement above about 30%; further: 0% is about no effect
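TRHR-expressing cells loaded with fluo-8 calcium dye were read kinetically (ex 480/em 530) during compound addition, then stimulated with an EC20 of TRH (10 nM final). Enhancement of the Gq-mediated intracellular calcium response was scored.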
D1 antag: antagonists of human D1 dopamine receptor; P21728; HEK293 TREx D1 cells, calcium flux, dopamine EC80; stronger effect = lower value; activity change, negative = inhibition, % at 10 µM; 360,000 compounds, 3.2% hits; in the data active means activity change below about -30%; further: on the % scale 0 is the no-effect control and ±100 the full control effect
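Tetracycline-induced HEK293 Trex D1 cells, force-coupled to calcium, dye-loaded; compounds added and read 180 s, then EC80 dopamine added and calcium flux tracked kinetically another 180 s.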
D1 ag: agonists of human D1 dopamine receptor; P21728; HEK293 T-REx D1 cells, calcium flux, agonist mode; activation, % at 2 µM; 360,000 compounds, 1% hits; AID 504660; further: 0% is about no effect
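Inducible HEK293 T-REx D1 cells, force-coupled to calcium signalling, were plated at 4000 cells/well with tetracycline and held overnight at 30 C. After no-wash calcium dye loading, compound-evoked calcium rise over 180 s flagged agonists.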
Active calls of the source: *; . = no result shown; ! = not active in a repeat. Unless noted, no stated cut-off is given here; in the data, active means activation above about 30%; inactive means the rest.

SMILES	D1 PAM	TRHR agonist	TRHR PAM	D1 antag	D1 ag
O=c1[nH]c(=O)n(Cc2ccco2)c2c1C(C(F)(F)F)(C(F)(F)F)N=C(c1ccc(F)cc1)N2	-3	-1	3	.	37*
CSC1=NCCN1C(=O)Cc1ccc(-c2ccccc2)cc1	-10	0	2	-40*	16
CC(C)c1ccc(N2C(=O)/C(=C/N(C)C)SC2=S)cc1	4	47*	14	4	99*
CC1CCCCC1N(C)C1CCN(C(=O)CNC(=O)/C=C/c2cccc(Cl)c2)CC1 (stereo unspecified)	-2	-1	0	-31*	14
COc1ccc(NC(=O)/C(C#N)=C/c2ccc(C)o2)cc1	0	-2	8	-14	-2
O=C(O)C(=O)/C(=C\c1cccc2ccccc12)c1ccc2ccccc2n1	-3	3	-2	3	31*
O=C1c2ccccc2S(=O)(=O)c2cc(C(=O)N(c3ccccn3)c3ccccn3)ccc21	-5	70*	40*	-24	300*
C=Cc1cc(F)c(S(=O)(=O)N2CCN(S(=O)(=O)c3ccc4c(c3)OCCO4)CC2)cc1F	2	-2	2	-11	4
O=C(NC(Nc1nc2ccc([N+](=O)[O-])cc2s1)(C(F)(F)F)C(F)(F)F)c1ccccc1Cl	-2	8	-5	-36*	25
Fc1ccc(OCc2nc(-c3ccc(Br)o3)no2)c(F)c1	-3	-1	-4	3	5
COc1cc(OC)cc(-c2nc3nc(C)c(CCC(=O)Nc4ccc(C)c(C)c4)c(C)n3n2)c1	-3	1	6	-57*	3
CC(=O)N1CCn2c3c(c4cc(C)ccc42)CCCC31 (stereo unspecified)	-2	-1	-18	-15	1
Cc1ccc(C)c(Cn2c(=O)n(Cc3ccco3)c(=O)c3oc4ccccc4c32)c1	-4	0	-3	10	1
COc1ccc(Nc2cc(C(=O)NCCCN(C)Cc3ccccc3)c3ccccc3n2)cc1	-4	4	4	-46*	43*
O=C(/C=C/c1ccc2c(c1)OCO2)N1CCCCC1	-2	0	-7	-30*	2
S=C(Nc1ccccc1)N1CCN(c2ccccn2)CC1	-6	-1	-3	-7	3
CN1CCN(S(=O)(=O)c2ccc(N3CCN(S(=O)(=O)/C=C/c4ccccc4)CC3)nc2)CC1	-12	0	2	-49*	5
CCOC(=O)N1CCN(Cc2nc3cc(NC(=O)c4ccc(F)cc4)ccc3n2C(C)C)CC1	-1	-1	-3	3	-1
O=C(CCc1ccccc1Cl)Nc1cccc(S(=O)(=O)N2CCCC2)c1	5	-1	15	-32*	7
O=C(NCCn1ccc2ccccc21)c1ccc(Cl)cc1	-4	0	0	-34*	0
O=C(CN1C(=O)NC2(CCCCC2)C1=O)Nc1ccc(F)cc1	-3	0	4	11	2
CC1(C)C2CCC1(C)C(OCC[N+](C)(C)CC(=O)OC1CCCCC1)C2 (stereo unspecified)	-3	0	16	-66*	1
CCC(C)NC(=O)C1=CC(c2ccc3c(c2)OCO3)=NS(=O)(=O)N1C (stereo unspecified)	-2	0	1	-8	1
CC(=O)Nc1cccc(NC(=O)CN2C(=O)CCSc3ccccc32)c1	-2	0	-4	-15	0
O=C(Nc1ccncc1)c1ccc2ccccc2c1	-8	0	3	-38*	8
Cc1c(C(=O)O)oc2c1ccc1ccccc12	-3	0	8	-12	1
COc1ccc(CCN(C)C(=O)CN2C(=O)NC3(CCCCCC3)C2=O)cc1OC	-6	0	8	-60*	-1
CCOC(=O)c1c(-c2ccccc2)csc1NC(=O)c1nc(SCC)ncc1Cl	-1	1	-1	-11	5
CC1=Nc2cc(C(=O)N3CCCCC3)ccc2Sc2ccc(C)cc21	-6	-1	-8	-44*!	12

Screening results as filed in PubChem.
